The results in this text go back to PubChem BioAssay (EPA / NIEHS).

Where “and” joins values, the source holds several entries; their conditions need not be identical. Equal values may be shown once. Results filed as inconclusive are left out. A structure can be active in one record and inactive in another. Calls of active or inactive are those of the source. Rule for the calls, unless noted: active = hit-call score of the fitted dose curve at least 0.9, where 1 is the maximum; inactive = score below 0.9.

Assay [1] deals with Estrogen-related receptor gamma (Homo sapiens) (UniProt P62508). The assay can be described thus: ATG_ERRg_TRANS: Attagene TRANS-FACTORIAL HepG2 Assay for human Estrogen-Related Receptor gamma (ERRg) (AID 2282977; active = hit-call score of the fitted dose curve at least 0.9, where 1 is the maximum;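 note: hits increase reporter signal over DMSO so potencies reflect activators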). As to conditions: HepG2 Attagene TRANS reporter, ERRg transactivation. The essentials: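 Readout: fluorescent reporter-mRNA fragments resolved by capillary electrophoresis after RT-PCR and HpaI cut. Cells: transiently transfected HepG2 carrying GAL4-UAS reporters driven by exogenous NR-Gal4 chimeras, dosed 24 h. Activity fitted upward relative to DMSO baseline.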

In assay [2] the target is Bile acid receptor (Homo sapiens) (UniProt Q96RI1). The assay can be described thus: ATG_FXR_TRANS: Attagene TRANS-FACTORIAL HepG2 Assay for Farnesoid X Receptor (FXR) (AID 2282979; active = hit-call score of the fitted dose curve at least 0.9, where 1 is the maximum;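 note: hits raise reporter mRNA above DMSO so AC50 marks FXR activation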). The following applies: HepG2 Attagene TRANS FXR-GAL4 reporter transcription. An outline of the steps: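 Transient transfection of HepG2 with multiplexed GAL4-UAS reporter units; exogenous FXR-GAL4 chimera. Dose 24 h → TriZol RNA → oligo(dT) RT → PCR, 6-FAM primer extension, HpaI cut → CE. Gain vs DMSO.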

The target in assay [3] is Oxysterols receptor LXR-alpha (Homo sapiens) (UniProt Q13133). The assay can be described thus: ATG_LXRa_TRANS: Attagene TRANS-FACTORIAL HepG2 Assay for human Liver X Receptor alpha (LXRa) (AID 2282980; active = hit-call score of the fitted dose curve at least 0.9, where 1 is the maximum). The following applies: HepG2 Attagene TRANS reporter, LXRa transactivation. An outline of the steps: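 Transfect HepG2 with GAL4-UAS multiplex reporter constructs (TRANS format, chimeric receptor-GAL4); treat 24 h; extract RNA, reverse-transcribe, PCR-amplify, FAM-label, HpaI-digest; resolve fragments by capillary electrophoresis. Upward response vs DMSO.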

For assay [4], the target named is Oxysterols receptor LXR-beta (Homo sapiens) (UniProt P55055). The assay can be described thus: ATG_LXRb_TRANS: Attagene TRANS-FACTORIAL HepG2 Assay for human Liver X Receptor beta (LXRb) (AID 2282981; active = hit-call score of the fitted dose curve at least 0.9, where 1 is the maximum). As to conditions: HepG2 Attagene TRANS GAL4-LXRb reporter, mRNA. An outline of the steps: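 Readout: fluorescent reporter mRNA fragments resolved by capillary electrophoresis after RT-PCR. System: transiently transfected human HepG2, exogenous LXRb-Gal4 chimera driving GAL4-UAS reporter, 24 h dosing. Activity fitted upward against DMSO baseline.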

The target of assay [5] is Hepatocyte nuclear factor 4-alpha (Homo sapiens) (UniProt P41235). The assay can be described thus: ATG_HNF4a_TRANS: Attagene TRANS-FACTORIAL HepG2 Assay for human Hepatocyte Nuclear Factor 4 alpha (HNF4a) (AID 2282982; active = hit-call score of the fitted dose curve at least 0.9, where 1 is the maximum). The following applies: HepG2 HNF4a transactivation reporter, mRNA readout. The essentials:
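Transient MRTU transfection of HepG2, 24 h dosing. Readout: reporter mRNA via RT-PCR + capillary electrophoresis, fluorescence; activity fit upward relative to DMSO control.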

A short description of assay [6]: ATG_M_06_TRANS: Attagene TRANS-FACTORIAL HepG2 Assay for M06 Transcription Factor (Internal Marker) (AID 2282983; active = hit-call score of the fitted dose curve at least 0.9, where 1 is the maximum;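 note: reporter transcript level by RT-PCR then capillary electrophoresis fluorescence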). The following applies: HepG2 Attagene TRANS M06 internal marker reporter. The essentials:
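Background control endpoint: reporter mRNA from transiently transfected HepG2 after 24 h dosing, detected by RT-PCR with capillary electrophoresis fluorescence. Analysed for gain versus DMSO.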

Assay [7] in a line: ATG_M_32_TRANS: Attagene TRANS-FACTORIAL HepG2 Assay for M32 Transcription Factor (Internal Marker) (AID 2282984; active = hit-call score of the fitted dose curve at least 0.9, where 1 is the maximum;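 note: transcript level of a background control reporter unit measured by RT-PCR and capillary electrophoresis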). The following applies: HepG2 Attagene TRANS M32 internal marker reporter. The essentials: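 Read-out: fluorescent reporter cDNA fragments resolved by capillary electrophoresis after RT-PCR of total RNA. Transfected HepG2 cells were exposed to chemical for 24 h. Activity scored in the positive direction relative to DMSO.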

Assay [8] deals with Nuclear receptor subfamily 4 group A member 2 (Homo sapiens) (UniProt P43354). The assay can be described thus: ATG_NURR1_TRANS: Attagene TRANS-FACTORIAL HepG2 Assay for human Nuclear Receptor Related Protein 1 (NURR1) (AID 2282985; active = hit-call score of the fitted dose curve at least 0.9, where 1 is the maximum). As to conditions: HepG2 Attagene TRANS reporter, mRNA readout. The essentials:
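Read-out: reporter mRNA induction by RT-PCR plus capillary electrophoresis with fluorescence detection, after 24 h dosing of transfected HepG2 cells. Exogenous NR-Gal4 chimera activity drives GAL4-UAS reporter; activity fitted upward versus DMSO.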

In assay [9] the target is Nuclear respiratory factor 1 (Homo sapiens) (UniProt Q16656). The assay can be described thus: ATG_NRF1_CIS: Attagene CIS-FACTORIAL HepG2 Assay for human Nuclear Respiratory Factor 1 (NRF1) Orphan Gene (AID 2282987). The following applies: HepG2 NRF1 cis-element reporter, Attagene multiplex; actives raise or lower the signal. An outline of the steps:
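Reporter mRNA induction or loss in HepG2 cells after 24 h dosing; cis-regulated reporter constructs report endogenous transcription-factor activity. Quantified by RT-PCR/capillary electrophoresis fluorescence, DMSO-referenced.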

A short description of assay [10]: ATG_NFI_CIS: Attagene CIS-FACTORIAL HepG2 Assay for human Nuclear Factor I (NFI) (AID 2282989). As to conditions: HepG2 cis-regulatory reporter, NFI response element transcription; actives raise or lower the signal. The essentials: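 Cells: human liver HepG2, transiently transfected with promoter-regulated reporter transcription units. Exposure 24 h. Detection: fluorescent RT-PCR products separated by capillary electrophoresis, normalised to DMSO negative control.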

Assay [11] concerns the target Myc proto-oncogene protein (Homo sapiens) (UniProt P01106). The assay can be described thus: ATG_Myc_CIS: Attagene CIS-FACTORIAL HepG2 Assay for human Myelocytomatosis (Myc) Proto-Oncogene Transcription Factor (AID 2282990). As to conditions: HepG2, Attagene cis-reporter transcription factor activity; actives raise or lower the signal. An outline of the steps:
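Read-out: fluorescent reporter mRNA fragments resolved by capillary electrophoresis after RT-PCR. Human HepG2 liver cells carried transfected cis-element reporter units and were dosed for 24 h. Gain or loss of signal fitted relative to DMSO baseline.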

The nature of assay [12]: ATG_NRF2_ARE_CIS: Attagene CIS-FACTORIAL HepG2 Assay for human Nuclear Factor Erythroid 2 Related Factor 2 (NFR2) response to Antioxidant Response Elements (ARE) (AID 2282992).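 For AC50: reporter mRNA level measured by RT-PCR and capillary electrophoresis fluorescence.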 As to conditions: HepG2 Attagene ARE/NRF2 reporter, transcription factor activity; actives raise or lower the signal. The essentials:
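Fluorescence intensity of reporter-specific cDNA fragments, separated by capillary electrophoresis, reflects mRNA induction in transfected HepG2 cells at 24 h. Activity is fitted bidirectionally, DMSO serving as baseline.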

Assay [13] can be described thus: ATG_Oct_MLP_CIS: Attagene CIS-FACTORIAL HepG2 Assay for human Octamer-Binding Transcription Factor (Oct) (AID 2282993). The following applies: HepG2 Attagene cis-factorial Oct reporter, mRNA; actives raise or lower the signal. The essentials:
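HepG2, transient MRTU transfection, cis promoter elements; 24 h dosing; RT-PCR/CE fluorescence read-out of reporter mRNA; fit both directions vs DMSO.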

In assay [14] the target is Cellular tumor antigen p53 (Homo sapiens) (UniProt P04637). The assay can be described thus: ATG_p53_CIS: Attagene CIS-FACTORIAL HepG2 Assay for human p53 Transcription Factor (AID 2282994). As to conditions: HepG2 p53 cis-element reporter, Attagene mRNA; actives raise or lower the signal. An outline of the steps:
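Transiently transfected HepG2 (multiple cis reporter transcription units); exposure 24 h; reporter RNA via RT-PCR, 6-FAM extension, 2 h HpaI digest at 37 C, CE detection; DMSO baseline.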

A short description of assay [15]: BSK_3C_TissueFactor: BioMAP Diversity Plus: 3C Assay for Tissue Factor Biomarker Activity (AID 2282997). As to conditions: BioMAP 3C HUVEC, tissue factor biomarker readout; actives raise or lower the signal. An outline of the steps: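 After a 24 h chemical exposure of primary human umbilical vein endothelial cells, Tissue Factor levels were quantified by ELISA.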

Assay [16] in a line: BSK_3C_uPAR: BioMAP Diversity Plus: 3C Assay for Urokinase-type plasminogen activator receptor (uPAR) Biomarker Activity (AID 2282998). As to conditions: BioMAP 3C HUVEC, uPAR biomarker ELISA; actives raise or lower the signal. The essentials:
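A multiplexed primary-cell system built on human umbilical vein endothelium was used, with chemical present for 24 h before reading. Cell-surface uPAR was detected by ELISA; signal change in either direction counted against DMSO.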
On the technique in general: ELISA stands for enzyme-linked immunosorbent assay.

Assay [17] concerns the target Transcriptional activator Myb (Homo sapiens) (UniProt P10242). The assay can be described thus: ATG_Myb_CIS: Attagene CIS-FACTORIAL HepG2 Assay for human Myeloblastosis (Myb) Proto-Oncogene Transcription Factor (AID 2282986). As to conditions: HepG2 Attagene CIS-FACTORIAL Myb reporter transcription; actives raise or lower the signal. The essentials:
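Using HepG2 liver cells bearing transiently transfected cis-promoter reporter constructs, the assay measures induction or loss of reporter mRNA after 24 hours of dosing. Detection used fluorescently labeled RT-PCR products separated by capillary electrophoresis.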

Assay [18] in a line: ATG_NF_kB_CIS: Attagene CIS-FACTORIAL HepG2 Assay for human Nuclear Factor Kappa B (NF-kB) (AID 2282991). The following applies: HepG2 Attagene cis-factorial NF-kB reporter mRNA; actives raise or lower the signal. The essentials: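 DMSO served as negative control and baseline for bidirectional curve fitting. Transiently transfected HepG2 cells were dosed for 24 h, then reporter transcripts were measured by RT-PCR with capillary electrophoresis detection.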

A short description of assay [19]: BSK_4H_Eotaxin3: BioMAP Diversity Plus: 4H Assay for Eotaxin 3 Biomarker Activity (AID 2283000). The following applies: primary human endothelial cells (HUVEC); actives raise or lower the signal. The essentials:
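Chemicals were added to human umbilical vein endothelium cultures, and Eotaxin-3 was quantified by ELISA at 24 h. Values were derived by bidirectional fitting with DMSO serving as negative control and activity baseline.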

A short description of assay [20]: BSK_3C_VCAM1: BioMAP Diversity Plus: 3C Assay for Vascular cell adhesion molecule 1 (VCAM1) Biomarker Activity (AID 2282999). As to conditions: BioMAP 3C HUVEC, VCAM1 ELISA, cytokine-stimulated; actives raise or lower the signal. An outline of the steps:
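HUVEC primary cells, 24 h compound exposure; VCAM-1 by ELISA; gain/loss of signal fitted bidirectionally vs DMSO baseline.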

Chain of Nuclear respiratory factor 1 (Homo sapiens) (Q16656 whole entry, looked up): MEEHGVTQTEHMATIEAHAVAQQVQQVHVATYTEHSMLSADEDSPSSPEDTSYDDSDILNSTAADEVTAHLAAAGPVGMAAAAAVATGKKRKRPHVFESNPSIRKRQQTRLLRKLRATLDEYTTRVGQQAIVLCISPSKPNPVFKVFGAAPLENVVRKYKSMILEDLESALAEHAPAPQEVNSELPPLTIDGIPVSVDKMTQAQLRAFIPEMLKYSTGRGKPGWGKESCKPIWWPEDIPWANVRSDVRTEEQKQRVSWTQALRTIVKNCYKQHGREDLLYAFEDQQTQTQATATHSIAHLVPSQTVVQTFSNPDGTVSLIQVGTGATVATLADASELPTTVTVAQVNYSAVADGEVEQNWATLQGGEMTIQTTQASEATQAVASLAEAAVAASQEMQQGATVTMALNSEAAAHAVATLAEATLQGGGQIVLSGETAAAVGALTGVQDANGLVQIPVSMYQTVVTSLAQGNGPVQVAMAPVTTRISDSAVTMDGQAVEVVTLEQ
Chain of Oxysterols receptor LXR-beta (Homo sapiens) (P55055 whole entry, looked up, the tested form may be a part): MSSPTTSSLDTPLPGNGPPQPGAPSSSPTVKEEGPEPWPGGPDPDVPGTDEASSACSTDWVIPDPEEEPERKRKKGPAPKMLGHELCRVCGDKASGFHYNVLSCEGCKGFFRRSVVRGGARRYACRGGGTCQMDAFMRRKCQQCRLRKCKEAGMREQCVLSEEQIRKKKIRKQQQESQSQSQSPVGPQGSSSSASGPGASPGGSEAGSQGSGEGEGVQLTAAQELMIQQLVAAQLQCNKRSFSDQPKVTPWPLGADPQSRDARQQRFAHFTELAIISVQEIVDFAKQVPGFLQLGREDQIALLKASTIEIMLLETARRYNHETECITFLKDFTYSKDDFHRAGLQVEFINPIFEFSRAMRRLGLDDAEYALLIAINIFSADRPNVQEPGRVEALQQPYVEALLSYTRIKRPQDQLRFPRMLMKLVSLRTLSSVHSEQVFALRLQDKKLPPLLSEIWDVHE
Chain of Transcriptional activator Myb (Homo sapiens) (P10242 whole entry, looked up): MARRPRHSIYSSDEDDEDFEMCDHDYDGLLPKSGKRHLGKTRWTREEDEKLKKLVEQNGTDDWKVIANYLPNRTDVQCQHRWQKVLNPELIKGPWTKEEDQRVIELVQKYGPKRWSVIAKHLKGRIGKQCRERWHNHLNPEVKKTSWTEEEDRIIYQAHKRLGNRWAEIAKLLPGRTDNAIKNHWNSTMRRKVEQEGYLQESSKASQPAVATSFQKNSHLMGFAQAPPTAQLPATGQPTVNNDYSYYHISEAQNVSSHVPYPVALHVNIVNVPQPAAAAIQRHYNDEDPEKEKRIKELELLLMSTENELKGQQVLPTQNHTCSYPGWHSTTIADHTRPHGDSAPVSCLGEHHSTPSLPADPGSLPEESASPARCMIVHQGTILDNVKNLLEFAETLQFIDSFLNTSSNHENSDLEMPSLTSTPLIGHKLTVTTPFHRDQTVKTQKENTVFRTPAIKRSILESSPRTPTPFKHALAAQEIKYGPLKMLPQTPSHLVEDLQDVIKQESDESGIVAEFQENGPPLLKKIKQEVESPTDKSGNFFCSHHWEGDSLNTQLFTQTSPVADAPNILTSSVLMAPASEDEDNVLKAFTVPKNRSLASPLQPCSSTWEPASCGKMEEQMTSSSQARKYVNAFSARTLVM
Chain of Myc proto-oncogene protein (Homo sapiens) (P01106 whole entry, looked up, the tested form may be a part): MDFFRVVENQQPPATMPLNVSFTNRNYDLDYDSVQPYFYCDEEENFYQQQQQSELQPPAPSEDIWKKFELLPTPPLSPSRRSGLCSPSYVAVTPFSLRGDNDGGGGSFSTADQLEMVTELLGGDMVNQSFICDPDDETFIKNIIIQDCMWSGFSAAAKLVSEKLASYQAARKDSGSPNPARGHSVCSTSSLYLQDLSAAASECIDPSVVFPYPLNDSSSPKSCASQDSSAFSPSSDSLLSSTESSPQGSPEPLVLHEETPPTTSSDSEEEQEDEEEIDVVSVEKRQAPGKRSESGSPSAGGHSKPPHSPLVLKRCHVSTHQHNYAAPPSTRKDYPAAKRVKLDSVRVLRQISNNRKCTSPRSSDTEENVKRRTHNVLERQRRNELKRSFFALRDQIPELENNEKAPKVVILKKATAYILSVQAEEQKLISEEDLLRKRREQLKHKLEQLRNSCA
Chain of Oxysterols receptor LXR-alpha (Homo sapiens) (Q13133 whole entry, looked up, the tested form may be a part): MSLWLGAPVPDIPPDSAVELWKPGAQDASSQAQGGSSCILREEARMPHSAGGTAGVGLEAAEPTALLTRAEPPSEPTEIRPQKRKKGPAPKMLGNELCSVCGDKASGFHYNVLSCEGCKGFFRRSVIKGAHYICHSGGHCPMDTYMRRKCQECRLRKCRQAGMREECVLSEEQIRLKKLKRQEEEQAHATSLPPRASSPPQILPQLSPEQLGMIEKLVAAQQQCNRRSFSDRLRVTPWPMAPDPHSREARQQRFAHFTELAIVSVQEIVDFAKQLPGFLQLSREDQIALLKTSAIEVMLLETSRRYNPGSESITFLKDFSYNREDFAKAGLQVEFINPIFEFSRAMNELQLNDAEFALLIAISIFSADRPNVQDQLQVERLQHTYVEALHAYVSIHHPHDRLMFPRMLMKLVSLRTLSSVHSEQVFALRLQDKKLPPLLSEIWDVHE
Chain of Bile acid receptor (Homo sapiens) (Q96RI1 whole entry, looked up, the tested form may be a part): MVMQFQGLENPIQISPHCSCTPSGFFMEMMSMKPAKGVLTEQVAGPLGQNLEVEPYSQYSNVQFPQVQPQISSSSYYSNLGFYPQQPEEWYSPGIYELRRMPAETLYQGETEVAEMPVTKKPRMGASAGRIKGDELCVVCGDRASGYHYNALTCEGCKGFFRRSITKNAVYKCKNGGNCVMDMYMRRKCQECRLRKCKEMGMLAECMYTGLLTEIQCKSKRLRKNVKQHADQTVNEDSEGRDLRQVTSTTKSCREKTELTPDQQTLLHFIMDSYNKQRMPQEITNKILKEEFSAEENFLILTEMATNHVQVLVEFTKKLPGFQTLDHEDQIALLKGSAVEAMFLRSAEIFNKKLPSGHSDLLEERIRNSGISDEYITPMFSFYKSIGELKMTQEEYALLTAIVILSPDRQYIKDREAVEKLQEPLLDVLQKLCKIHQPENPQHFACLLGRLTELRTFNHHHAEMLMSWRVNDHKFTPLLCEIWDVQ
Chain of Hepatocyte nuclear factor 4-alpha (Homo sapiens) (P41235 whole entry, looked up): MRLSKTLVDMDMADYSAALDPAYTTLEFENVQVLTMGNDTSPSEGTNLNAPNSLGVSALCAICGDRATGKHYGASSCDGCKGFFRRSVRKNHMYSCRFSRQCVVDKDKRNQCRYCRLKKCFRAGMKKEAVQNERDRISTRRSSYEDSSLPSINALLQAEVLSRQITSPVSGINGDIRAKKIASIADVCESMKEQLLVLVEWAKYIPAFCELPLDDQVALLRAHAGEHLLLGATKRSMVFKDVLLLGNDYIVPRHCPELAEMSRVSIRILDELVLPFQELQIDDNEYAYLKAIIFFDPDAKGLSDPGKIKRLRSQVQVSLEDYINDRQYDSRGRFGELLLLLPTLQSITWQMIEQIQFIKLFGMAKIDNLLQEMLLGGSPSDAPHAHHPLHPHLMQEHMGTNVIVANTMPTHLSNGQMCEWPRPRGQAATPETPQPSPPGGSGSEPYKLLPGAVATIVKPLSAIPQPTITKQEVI
Chain of Cellular tumor antigen p53 (Homo sapiens) (P04637 whole entry, looked up): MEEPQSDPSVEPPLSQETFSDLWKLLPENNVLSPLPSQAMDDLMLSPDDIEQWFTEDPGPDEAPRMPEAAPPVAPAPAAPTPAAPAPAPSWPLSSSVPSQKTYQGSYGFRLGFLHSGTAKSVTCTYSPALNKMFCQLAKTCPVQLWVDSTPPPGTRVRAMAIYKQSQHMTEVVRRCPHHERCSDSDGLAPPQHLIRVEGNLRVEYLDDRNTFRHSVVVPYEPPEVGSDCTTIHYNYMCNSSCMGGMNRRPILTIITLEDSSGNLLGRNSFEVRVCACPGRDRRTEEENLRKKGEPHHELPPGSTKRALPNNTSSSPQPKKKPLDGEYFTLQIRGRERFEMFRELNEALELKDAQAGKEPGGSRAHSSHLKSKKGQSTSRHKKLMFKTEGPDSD
Chain of Nuclear receptor subfamily 4 group A member 2 (Homo sapiens) (P43354 whole entry, looked up, the tested form may be a part): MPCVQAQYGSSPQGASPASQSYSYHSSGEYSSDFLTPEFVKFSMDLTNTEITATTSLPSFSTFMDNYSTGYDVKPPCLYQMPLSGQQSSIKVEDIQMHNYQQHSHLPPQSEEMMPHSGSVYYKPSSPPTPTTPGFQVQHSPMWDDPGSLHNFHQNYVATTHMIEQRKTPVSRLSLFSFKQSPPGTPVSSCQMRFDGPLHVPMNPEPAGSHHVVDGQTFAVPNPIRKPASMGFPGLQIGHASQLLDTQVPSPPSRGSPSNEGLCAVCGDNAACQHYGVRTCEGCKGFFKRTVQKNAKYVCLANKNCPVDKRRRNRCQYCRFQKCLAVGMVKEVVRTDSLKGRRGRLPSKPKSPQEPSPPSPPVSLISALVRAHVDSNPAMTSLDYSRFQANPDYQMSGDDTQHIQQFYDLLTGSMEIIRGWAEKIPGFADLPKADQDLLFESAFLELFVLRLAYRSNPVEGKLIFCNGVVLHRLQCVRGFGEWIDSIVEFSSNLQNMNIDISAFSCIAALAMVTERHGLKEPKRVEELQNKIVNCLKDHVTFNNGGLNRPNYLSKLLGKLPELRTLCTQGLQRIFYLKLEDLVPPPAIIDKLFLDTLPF
Chain of Estrogen-related receptor gamma (Homo sapiens) (P62508 whole entry, looked up, the tested form may be a part): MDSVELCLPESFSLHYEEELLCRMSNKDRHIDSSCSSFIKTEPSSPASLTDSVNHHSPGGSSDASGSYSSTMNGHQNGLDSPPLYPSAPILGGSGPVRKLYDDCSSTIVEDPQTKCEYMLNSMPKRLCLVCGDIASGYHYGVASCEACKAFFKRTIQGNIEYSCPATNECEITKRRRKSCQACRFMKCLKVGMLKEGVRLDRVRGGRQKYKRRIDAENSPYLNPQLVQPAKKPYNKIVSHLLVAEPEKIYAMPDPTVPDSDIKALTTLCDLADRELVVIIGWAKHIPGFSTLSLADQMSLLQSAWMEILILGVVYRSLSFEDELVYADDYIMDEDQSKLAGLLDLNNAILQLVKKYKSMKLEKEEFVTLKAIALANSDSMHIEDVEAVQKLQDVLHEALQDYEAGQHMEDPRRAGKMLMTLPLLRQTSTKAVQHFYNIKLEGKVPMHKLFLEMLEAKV

As to `C[C@]12CCC(=O)C=C1CC[C@@H]1[C@@H]2CC[C@]2(C)C(=O)CC[C@@H]12`, the compound was classed as inactive in assay [1], in assay [2], in assay [3], in assay [4], in assay [5] and in [6]. Also, the compound was called inactive in [7], in assay [8], in assay [9], in assay [10], in assay [11] and in [12]. For the same compound, the compound was called inactive in assay [13], in assay [14], in [15] and in [16].
Broadly, the AC50 is the midpoint of the concentration-response curve, whichever way the signal moves. For the compound `NS(=O)(=O)C(F)(F)C(F)(F)C(F)(F)C(F)(F)C(F)(F)C(F)(F)C(F)(F)C(F)(F)F`, the compound was classed as inactive in [2], in assay [3], in assay [4], in assay [5], in assay [6] and in assay [7]. In addition, the call in [8], in assay [17], in [9], in [11], in [18] and in assay [13] was inactive. Besides, the outcome in assay [14] was inactive. Besides, the AC50 is 44.3 µM (active) and 37.1 µM (active) and 50 µM (active) in assay [10]; 27.6 µM (active) in assay [11]; 60.1 µM (active) and 253 µM (active) in assay [18]; 28.9 µM (active) and 268 µM (active) and 15.4 µM (active) in assay [12]; 50 µM (active) in assay [13]; 112 µM (active) in assay [14]. Further, the AC50 in [15] is 30.2 µM (active) and 49.5 µM (active) and 52.9 µM (active); in assay [16] it was 29.9 µM (active) and 42.3 µM (active) and 44.1 µM (active); in assay [19], 30.6 µM (active) and 46.8 µM (active) and 54 µM (active).
Turning to `CCCCCCCCCC[N+](C)(C)CCCCCCCCCC`, the call in assay [2], in assay [4], in assay [5], in [6], in [7] and in assay [8] was inactive. Also, the result in assay [10] and in [18] was inactive. Moreover, the AC50 in [9] was 100 µM (active); in [11] it was 7.82 µM (active); in assay [12] it was 3.63 µM (active); in assay [13] it was 3.99 µM (active); in assay [14], 100 µM (active); in assay [15], 4.21 µM (active). Besides, the AC50 was 2.43 µM (active) in [16] and 6.12 µM (active) in assay [20].
